The whole screen tested about 48,000 compounds, of which about 13,000 (27%) showed an effect of 50% or more. Some of the results follow.
System: Wolbachia pipientis
Assay: Anti-Wolbachia Cell-Based Screen
Type: functional
Set-up: scale not given: in the data most compounds retested in dose-response had high values
Details: 5 µM

| SMILES | Percent Effect [%] |
| --- | --- |
| COc1cc(Nc2c(C#N)c(=O)n(C)c(=O)n2C)cc(OC)c1 | 0.2169 |
| CC(C)c1ccc(-n2cc(O)c(C(=O)O)n2)cc1 | 3.312 |
| CC1(C)CNC(=O)c2nc(C3CCCN(C(=O)C4CC4)C3)[nH]c2C1 (stereo not given) | -1.543 |
| CNC(=O)COc1ccc(CNc2c(Cl)cccc2C#N)cc1 | -7.522 |
| COCCN1CCCCC12CC(=O)N(c1cccc(C#N)c1)C2.O=C(O)C(F)(F)F (stereo not given) | 96.19 |
| CNc1nc(C(=O)N2CCCC(CO)(CCCOC)C2)cs1 (stereo not given) | -13.19 |
| Cc1nn(C)c(C)c1CCC(=O)N1CC(c2cccnc2)C1 | 23.02 |
| Cc1c(C(=O)N[C@H]2CN(CCS(C)(=O)=O)C[C@@H]2C2CC2)cnn1C | 4.067 |
| CC(=O)N1CCC(Oc2ccc(C#N)cn2)CC1 | -7.335 |
| O=C1NC2(CCN(C(=O)Cc3ccsc3)CC2)CC1c1ccncc1 (stereo not given) | -1.55 |
| CCn1c(C)cc(C(=O)NCc2cccc(NS(C)(=O)=O)c2)c1C | -5.652 |
| CN(C)CC1(O)CCN(C(=O)c2ccc(-n3cnnc3)cc2Cl)C1 (stereo not given) | -7.306 |
| Cc1cnc(CNC(=O)CC2CCc3ccccc32)cn1 (stereo not given) | 1.8 |
| Cn1cc(CN(C(=O)C2COc3ccccc3C2)C2CC2)cn1 (stereo not given) | -27.95 |
| CN1C(=O)CCCC12CCCN(C(=O)c1cccc(C(F)(F)F)c1)C2 (stereo not given) | 112.4 |
| Cc1ccc(CCc2nc(C3CCOC3)no2)o1 (stereo not given) | 90.49 |
| CCOc1cc(C)ccc1NS(=O)(=O)c1cc(C)c(C(=O)O)s1 | -7.525 |
| Cc1nc(CN2CCCC(N(C)Cc3cnc(C)s3)C2)no1 (stereo not given) | 2.952 |
| CCSc1ccc(NC(=O)NC(C)c2c(C)nn(C)c2C)cn1 (stereo not given) | -34.73 |
| O=C(O)C(F)(F)F.c1cnc(N2CCO[C@H]3CN(Cc4csnn4)C[C@H]32)cn1 | 6.84 |
| CC(=O)N1[C@H](Cn2cncn2)C[C@@H]2CN(Cc3ccncc3)CC[C@@H]21.O=C(O)C(F)(F)F.O=C(O)C(F)(F)F | -2.106 |
| CC(C)n1ccnc1C1CCN(Cc2ccc(Cl)s2)CC1 | -8.213 |
| CC(C)(C)c1cnc(CN2CCC(c3ccnn3CCO)CC2)o1 | -7.147 |
| CCN(CC)CCN(CC(C)C)c1cc(C(F)(F)F)nc2ncnn12 | -0.1585 |
| N#CC1COCCN1C(=O)c1ccc2[nH]cnc2c1 (stereo not given) | 108.9 |
| O=c1cc(N2CCNCC2)cnn1CCCn1cccn1 | 6.31 |
| c1cncc(OCC2CN(Cc3ccco3)Cc3nccn3C2)c1 (stereo not given) | -2.745 |

| SMILES | Percent Effect [%] |
| --- | --- |
| Cc1cnc(N2CCc3cc(C(=O)O)c(N(C)C)nc3CC2)nc1.O=C(O)C(F)(F)F | 100.3 |
| Cc1ccccc1-n1cnc(Cl)c1CO | 94.22 |
| Cc1cc(C)n(C2CCCN(C(=O)COCC(F)(F)F)C2)n1 (stereo not given) | -14.38 |
| Cn1c(NC(=O)CNC(=O)C2CCCC2)nc2cc(Cl)ccc21 | 10.58 |
| Cc1cccc(Oc2ccccc2CNC(=O)C2CCC(=O)NC2)c1 (stereo not given) | 96.69 |
| CCc1ncc(C(=O)NCCNc2ncnc3sccc23)s1 | -14.73 |
| Cc1cc(C)n(C2CN(CC(O)c3ccc(F)cc3)C2)n1 (stereo not given) | -3.479 |
| CCCc1cc(C(=O)N(CC)Cc2ccncc2)[nH]n1 | -8.767 |
| Cc1nc(NC(=O)OC(C)(C)C)sc1C#N | 16.95 |
| O=S1(=O)NCC2(CCN(c3ncc(F)cn3)CC2)COc2ccccc21 | -10.54 |
| CN(Cc1cccc(Cl)c1)C(=O)Cn1nc(-c2ccc(F)cc2)oc1=O | -8.099 |
| CN(Cc1cnn(C)c1)C(=O)c1cc2ccccc2c(=O)[nH]1 | -10.85 |
| CS(=O)(=O)NCc1cn2c(n1)CN(Cc1cccnc1)CC2.O=C(O)C(F)(F)F.O=C(O)C(F)(F)F | 116.6 |
| CCC(CC)c1cc(C(=O)N2CCN(CC(N)=O)CC2)on1 | 14.59 |
| Cc1nnc2n1CCN(Cc1c(Cl)ccc3cccnc13)C2 | -10.28 |
| CC(CCSc1ccccc1)N1CCN(C(=O)c2ccccc2O)CC1 (stereo not given) | 4.975 |
| O=C(c1ccc2[nH]ccc2c1)N1CCn2cnc(COCC3CC3)c2C1 | -3.31 |
| CC(Cc1ccc(C(F)(F)F)cc1)C(=O)N1CCCS1(=O)=O (stereo not given) | -11.51 |
| CC(C(=O)N1CCOCC1)N1CCN(Cc2nccn2C)CC1 (stereo not given) | 114 |
| CC(=O)N(Cc1ncc(C)o1)C1CCN(Cc2csc(C)n2)C1 (stereo not given) | 123.5 |
| CC(C)Oc1cc(N2CC[C@@H](N3CCOCC3)[C@H](O)C2)nc(N)n1 | -17.76 |
| Nc1nc2c(c(N3CCCC(OCc4ccccn4)C3)n1)CCNCC2 (stereo not given) | 94.61 |
| CSc1nccc(NCc2cc3n(n2)CCCN(C(=O)C2CCC2)C3)n1 | 104.3 |
| Cc1cccc2[nH]c(C3CCN(C(=O)c4c[nH]c(=O)[nH]c4=O)CC3)nc12 | -6.416 |
| CN(C)Cc1cc(C2CCCCN2S(=O)(=O)Cc2ccccc2)nn1C.Cl (stereo not given) | 133.2 |
| Cn1ccc(C(=O)N2CCCC(n3cncn3)C2)cc1=O (stereo not given) | 3.949 |
| CC(NC(=O)Cn1cccnc1=O)c1ccc(C(F)(F)F)cc1 (stereo not given) | -2.849 |

| SMILES | Percent Effect [%] |
| --- | --- |
| Cc1nc2c(c(N3CCN(c4ncccc4C(N)=O)CC3)n1)CCNC2 | -20.98 |
| CC(C)COc1ccccc1C(N)CC(C)C (stereo not given) | 3.721 |
| CCOc1c(Cl)cc(/C=C/c2ncc(C(=O)O)s2)cc1OC | 82.8 |
| COc1c(-c2ccc(O)cc2)oc2cc(O)cc(O)c2c1=O [ISOKAEMPFERIDE] | 3.468 |
| CCc1cc(NCc2cc3n(n2)CCCN(S(C)(=O)=O)C3)nc(C)n1 | 3.028 |
| CC(=O)Nc1nc(SCc2ccc3c(c2)OCO3)ns1 | 70.31 |
| Cc1nccc(N2CCCC2CCNS(C)(=O)=O)n1 (stereo not given) | 105.7 |
| O=C(NCCOCC(F)(F)F)c1ccc(-c2ccco2)[nH]c1=O | 3.056 |
| COc1ccc(S(=O)(=O)NC(=O)COC2CCCC2)cc1 | 110.1 |
| O=C(c1c[nH]c2ncccc12)N(Cc1ccco1)C1CCCC1 | 4.323 |
| Cc1nc(C)c(C(=O)N2CCc3nnc(C4CCCN4C)n3CC2)s1 (stereo not given) | 98.46 |
| N#CCCN(CCC#N)C(=O)c1ccc(COc2ccccc2C#N)o1 | -1.523 |
| CC(C)N1CCC(c2nccnc2Nc2cnccn2)CC1 | 128.3 |
| Cc1ncsc1C(=O)NC1CCN(c2ncccc2C#N)CC1 | 3.03 |
| [O-][S+](Cc1c(F)cccc1Cl)Cc1nnnn1C1CC1 (stereo not given) | 117.1 |
| CCc1ccc(S(=O)(=O)N2CCCn3ncnc32)s1 | 83.72 |
| O=C(CO[C@@H]1CC[C@H]2[C@H]1OCCN2Cc1ccccn1)N1CCCC1.O=C(O)C(F)(F)F.O=C(O)C(F)(F)F | -4.207 |
| CC(C)n1cnnc1CN(C)Cc1ccc(CN(C)S(C)(=O)=O)o1 | -6.062 |
| Cn1nnc2c1C(COCc1ccccn1)CN(C(=O)c1ccsc1)C2.O=C(O)C(F)(F)F (stereo not given) | -2.517 |
| Cc1cccn2c(CNC(C)CCn3cccn3)cnc12 (stereo not given) | -12.69 |
| CCn1cc(S(=O)(=O)Nc2nc3c(s2)CC(C)CC3)cn1 (stereo not given) | 98.13 |
| CCC(=O)Nc1ncn(Cc2cccnc2)n1 | 8.509 |
| O=C(Cc1ccccc1C(F)(F)F)N1CCC2(CC1)OCCCC2O (stereo not given) | 121.4 |
| CCN1CCC2(C1)CN(S(=O)(=O)c1cn(C)cn1)C2.O=C(O)C(F)(F)F.O=C(O)C(F)(F)F | 110.7 |
| CNC(=O)C(C)(C)N1CCC[C@H]1C(=O)NCC(C)C.Cl | 3.09 |
| COCC(C)NCc1ccc2[nH]c(C)c(C)c2c1 (stereo not given) | 5.235 |
| CN(Cc1ccccn1)C(=O)c1ccc2c(c1O)OC(C)(C)C2 | -37.36 |

| SMILES | Percent Effect [%] |
| --- | --- |
| CC(Nc1nc2c(cnn2C)c(=O)[nH]1)c1ccc(F)cc1 (stereo not given) | -20.73 |
| CC(C)N(Cc1ccccc1)C(=O)NCCNC(=O)c1cccnc1 | -12.62 |
| Cn1cc(C(=O)N2CCN(c3ncccn3)CC2)ccc1=O | 122.7 |
| Cc1nc(CN2CCc3ncnc(-c4ccncc4)c3CC2)cs1.O=C(O)C(F)(F)F.O=C(O)C(F)(F)F | -2.21 |
| COC(=O)C(c1cc(F)ccc1F)N(C)C(=O)c1csnn1 (stereo not given) | 3.05 |
| NC(=O)N1CCCC(C(=O)Nc2cccc(Cl)c2)C1 (stereo not given) | 3.636 |
| CC(=O)Nc1ncc(S(=O)(=O)Nc2ccc(F)cc2F)s1 | 11.75 |
| CCc1nc2n(n1)CC(NCc1nc(Cc3ccccc3)no1)CC2 (stereo not given) | 105.9 |
| CN(CCc1cn[nH]c1)C(=O)C(c1ccc(F)cc1)N(C)C (stereo not given) | -6.005 |
| O=S(=O)(N1CCCC1)N1CCCCC1CCc1ccccc1 (stereo not given) | 1.463 |
| Cc1nc(-c2nc(C(=O)NC3CC3)c3ccccn23)cn1C(C)C | 96.1 |
| Cc1cc(C)nc(N2C[C@H]3OC(=O)N(CCc4cccc(Cl)c4)[C@H]3C2)n1 | -8.827 |
| CC(CCc1ccccc1)NC(=O)Nc1cnn(CC(N)=O)c1 (stereo not given) | -0.3012 |
| Cc1ccc(N2CCN(CC3CC3)C3(CCN(C(C)C)CC3)C2=O)cn1.O=C(O)C(F)(F)F | -1.753 |
| N#Cc1ccccc1CN1C[C@@H]2CC[C@H](C1)N(CC1CCC1)C2=O | -9.781 |
| O=C(Nc1cccc(F)c1)NC1CCN(Cc2ccncc2)CC1 | -11.06 |
| Cc1cc(C(=O)N(C)C(C)CC(C)C)on1 (stereo not given) | -13.06 |
| CCN(CC)Cc1nc2c(o1)CN(C(=O)c1ccncc1F)C2 | 11.31 |
| COC(=O)[C@@H](NC(=O)Nc1ccc(C(C)=O)cc1)C(C)C | 115.5 |
| CN(Cc1ccccc1NCc1cscn1)C(=O)c1cccs1 | -0.6624 |
| O=C(COc1ccccc1)N1CCC[C@]2(C[C@@H](OCC3CC3)CO2)C1 | 18.43 |
| CCNC(=O)N1CCC2(CC1)CCn1c(C3CC3)cnc12 | 0.3432 |
| Cc1cc(C(=O)NC2CCc3nc(C)cn3C2)[nH]n1 (stereo not given) | -4.172 |
| O=C(NCC1(O)CCOC1)NCC1(c2ccccc2Cl)CCC1 (stereo not given) | 17.28 |

Source: ChEMBL document CHEMBL3988442, “University of Dundee, Small-Polar-MMV Screening Library” (2021)
